The values that follow come from PubChem BioAssay.

A number with no mark means an inactive call. The rule behind the calls is not given here.

Botulinum neurotoxin type A (Clostridium botulinum), sequence (P0DPI0 whole entry, looked up): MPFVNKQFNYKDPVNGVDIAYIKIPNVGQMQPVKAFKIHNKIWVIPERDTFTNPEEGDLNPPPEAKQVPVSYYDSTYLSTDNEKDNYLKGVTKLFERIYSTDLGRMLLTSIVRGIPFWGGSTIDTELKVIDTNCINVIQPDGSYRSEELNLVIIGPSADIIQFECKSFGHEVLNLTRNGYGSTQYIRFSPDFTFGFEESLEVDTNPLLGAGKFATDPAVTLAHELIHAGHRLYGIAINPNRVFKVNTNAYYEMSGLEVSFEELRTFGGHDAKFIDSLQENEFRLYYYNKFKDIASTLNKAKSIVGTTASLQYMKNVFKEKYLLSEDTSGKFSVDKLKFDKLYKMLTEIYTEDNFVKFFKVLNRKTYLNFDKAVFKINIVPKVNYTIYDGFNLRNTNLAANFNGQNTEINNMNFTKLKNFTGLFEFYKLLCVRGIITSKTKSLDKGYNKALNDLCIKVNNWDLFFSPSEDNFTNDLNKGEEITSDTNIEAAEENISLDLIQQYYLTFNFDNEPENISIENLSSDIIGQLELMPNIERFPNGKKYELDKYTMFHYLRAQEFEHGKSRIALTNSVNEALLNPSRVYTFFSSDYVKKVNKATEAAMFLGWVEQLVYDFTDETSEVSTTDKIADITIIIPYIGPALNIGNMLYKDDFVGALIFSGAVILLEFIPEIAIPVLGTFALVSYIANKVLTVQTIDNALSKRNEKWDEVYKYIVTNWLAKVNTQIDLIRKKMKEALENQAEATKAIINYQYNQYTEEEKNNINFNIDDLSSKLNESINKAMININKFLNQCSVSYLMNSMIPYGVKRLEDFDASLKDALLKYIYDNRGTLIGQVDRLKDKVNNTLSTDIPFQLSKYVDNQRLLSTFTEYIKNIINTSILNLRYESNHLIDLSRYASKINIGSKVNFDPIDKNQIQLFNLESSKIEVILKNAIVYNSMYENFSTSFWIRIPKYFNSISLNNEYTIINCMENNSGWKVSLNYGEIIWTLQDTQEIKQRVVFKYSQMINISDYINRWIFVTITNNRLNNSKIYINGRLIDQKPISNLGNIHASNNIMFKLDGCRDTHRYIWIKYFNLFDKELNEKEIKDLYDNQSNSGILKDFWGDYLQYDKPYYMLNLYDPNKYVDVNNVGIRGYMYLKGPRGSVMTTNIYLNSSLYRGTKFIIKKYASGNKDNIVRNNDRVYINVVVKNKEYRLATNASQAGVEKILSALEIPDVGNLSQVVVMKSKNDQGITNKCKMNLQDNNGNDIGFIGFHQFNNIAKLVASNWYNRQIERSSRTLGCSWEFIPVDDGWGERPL

The first assay addresses Botulinum neurotoxin type A (Clostridium botulinum) (UniProt P0DPI0). The experiment in a line: BoNT/A light chain protease inhibitors, biochemical, multiplex microsphere flow cytometry, validation set (AID 588460). Particulars: at 10 µM, active compounds read high.
For `COc1cc(C2CC(=O)NC3=C2C(=O)CC(C)(C)C3)ccc1O` (centres undefined), the inhibition is 0.3%.

For the molecule `CNC[C@H](O)c1ccc(O)c(O)c1`, the inhibition is -0.9%.

As for `C[C@H](NC(=O)Nc1ccccc1F)C(=O)O`, the inhibition was -0.3%.

Consider `O=C1Nc2ccc3sc4ccccc4c3c2C1=O`, for which the inhibition is -0.8%.

With `O=C(NCCc1c[nH]c2ccccc12)c1cccnc1`, the inhibition was -0.7%.

As for `CC(C)(Oc1ccc(CCNC(=O)c2ccc(Cl)cc2)cc1)C(=O)O`, the inhibition is 0.1%.

With `CCCCC(=O)O[C@]1(C(=O)CO)CC[C@H]2[C@@H]3CCC4=CC(=O)CC[C@]4(C)[C@H]3[C@@H](O)C[C@@]21C`, the inhibition was -0.5%.

In the case of `COC(=O)[C@H]1[C@H]2C[C@@H]3c4[nH]c5cc(OC)ccc5c4CCN3C[C@H]2C[C@@H](OC(=O)c2ccc(N)cc2)[C@@H]1OC`, the inhibition is -2.3%.

As to `N/C(=N\OC(=O)CCCOc1ccc(Cl)cc1Cl)c1ccncc1`, the inhibition was 0.1%.

With `O=C(/C=C/c1ccc(F)cc1)NC(=S)N1CCCCC1c1cccnc1` (centres undefined), the inhibition was -0.6%.

Regarding `CCCC(=O)Nc1ccc(OCC(O)CNC(C)C)c(C(C)=O)c1` (centres undefined), the inhibition was 1.1%.

As to `C#C[C@]1(O)CC[C@H]2[C@@H]3CCc4cc(O)ccc4[C@H]3CC[C@@]21C`, the inhibition is -2.8%.

As for `COc1cc(CNc2nnnn2C)ccc1OCc1ccc(F)cc1Cl`, the inhibition is -0.5%.

In the case of `COc1ccc2c(CCNC(=O)c3ccc([N+](=O)[O-])cc3)c[nH]c2c1`, the inhibition was -0.5%.

As for `O=C(/C=C/c1ccccc1)/C=C/c1ccccc1`, the inhibition is 0.3%.

For `COc1ccc(-c2[nH]ncc2CN(CCO)Cc2cccs2)c(F)c1`, the inhibition is 0.8%.

As for `COc1ccc2cc(-c3nc4ccccc4n3C)c(=O)oc2c1`, the inhibition is 1.8%.

On to `Cc1ccc2c(c1)c1c3n2CCCNC3CCC1` (centres undefined), for which the inhibition is 1.9%.

Consider `O=C(Cc1cccc2ccccc12)N1CC[C@@]2(O)CCCC[C@H]2C1`, for which the inhibition is 0.2%.

As to `CN1C(=O)C(O)(CC(=O)c2ccccc2O)c2cc(Br)ccc21` (centres undefined), the inhibition was -0.1%.

For `Cc1ccc(C(=O)N2CC3(C(C)C)CN(C(=O)c4ccc(C)cc4)CC(C(C)C)(C2)C3=O)cc1`, the inhibition was -0.5%.

In the case of `COc1ccc([C@@H]2Sc3ccccc3N(CCN(C)C)C(=O)[C@@H]2OC(C)=O)cc1`, the inhibition is 0.1%.

`CC(C)=CCCC(C)CN1CCC(N2CCC(C(=O)N3CCCC3)CC2)CC1` (centres undefined): the inhibition was -0.4%.

On to `O=C(O)CCn1cnc2ccccc2c1=O`, for which the inhibition was 0.3%.

The target in the next assay is Lethal factor (Bacillus anthracis) (UniProt P15917). Description: Bacillus anthracis lethal factor inhibition, microsphere flow cytometry protease assay, validation at 10 µM (AID 588461). Particulars: multiplex microsphere protease cleavage assay, active compounds read high.
Lethal factor (Bacillus anthracis), sequence (P15917 whole entry, looked up): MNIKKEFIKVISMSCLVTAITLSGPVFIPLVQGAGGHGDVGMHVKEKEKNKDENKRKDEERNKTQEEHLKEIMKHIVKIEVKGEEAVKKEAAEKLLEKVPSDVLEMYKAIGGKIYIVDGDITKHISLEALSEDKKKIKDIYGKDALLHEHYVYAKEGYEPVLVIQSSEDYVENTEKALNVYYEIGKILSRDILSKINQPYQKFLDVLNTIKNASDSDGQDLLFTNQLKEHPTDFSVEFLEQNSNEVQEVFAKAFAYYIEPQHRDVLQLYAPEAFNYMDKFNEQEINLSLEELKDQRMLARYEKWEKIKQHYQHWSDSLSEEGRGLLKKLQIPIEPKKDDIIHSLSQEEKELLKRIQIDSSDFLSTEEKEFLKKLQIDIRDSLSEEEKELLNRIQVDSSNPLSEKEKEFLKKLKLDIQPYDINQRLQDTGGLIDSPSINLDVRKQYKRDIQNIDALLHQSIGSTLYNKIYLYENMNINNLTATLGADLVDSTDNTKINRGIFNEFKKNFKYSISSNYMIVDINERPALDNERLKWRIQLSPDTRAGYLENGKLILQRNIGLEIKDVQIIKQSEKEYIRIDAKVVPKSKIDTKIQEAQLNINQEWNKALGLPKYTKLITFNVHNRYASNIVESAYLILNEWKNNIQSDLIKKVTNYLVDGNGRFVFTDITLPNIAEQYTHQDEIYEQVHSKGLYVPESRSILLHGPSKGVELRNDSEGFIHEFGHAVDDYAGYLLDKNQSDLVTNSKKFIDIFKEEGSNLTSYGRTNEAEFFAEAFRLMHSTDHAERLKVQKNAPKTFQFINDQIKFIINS
`CC(=O)C1=C(O)C(=O)OC1c1ccc(C)cc1` (centres undefined): the inhibition is -4.5%.

Consider `COc1ccc(Cc2noc(CN(C)CC3(N4CCOCC4)CCCCC3)n2)cc1OC`, for which the inhibition was -0.4%.

For `C=CCc1ccccc1OCC(O)CNC(C)C` (centres undefined), the inhibition was -6.5%.

As for `CC(=O)c1cn(C)c(=O)[nH]c1=O`, the inhibition is -0.5%.

Consider `CC(=O)CCc1c(C)c2cccc(C)c2[nH]c1=O`, for which the inhibition was -3.4%.

As to `CCN(CC)CCOC(=O)C1(C2CCCCC2)CCCCC1`, the inhibition is -2.4%.

On to `CC1(C)O[C@@H]2C[C@H]3[C@@H]4C[C@H](F)C5=CC(=O)CC[C@]5(C)[C@H]4[C@@H](O)C[C@]3(C)[C@]2(C(=O)CO)O1`, for which the inhibition was 10.7%.

With `CCc1cc(=O)oc2cc(C)c(CN3CCCC(C)C3)c(O)c12` (centres undefined), the inhibition was -3.1%.

Take `Cc1cnc(C(=O)NCCc2ccc(S(=O)(=O)NC(=O)NC3CCCCC3)cc2)cn1`: the inhibition is -0.1%.

For `CC(=O)N1CCN(c2ccc(OC[C@H]3CO[C@](Cn4ccnc4)(c4ccc(Cl)cc4Cl)O3)cc2)CC1`, the inhibition is -3.1%.

For the molecule `CCOC(=O)C(=Cc1ccccc1OC)C(=O)OCC`, the inhibition was -6.9%.

As for `Cc1nc2c(c3c1[nH]c1ccccc13)C(=O)CC(C)(C)C2`, the inhibition is 6%.

In the case of `CC(=O)N(CCC(Cc1ccccc1)c1ccco1)Cc1ccco1` (centres undefined), the inhibition is 0.3%.

For the molecule `O=C1OC(c2ccc(O)cc2)(c2ccc(O)cc2)c2ccccc21`, the inhibition is -3.6%.

Regarding `Cc1cnc(C(=O)N2CCCC(C(=O)c3ccc(Cl)cc3C)C2)cn1` (centres undefined), the inhibition was -0.9%.

With `CC(C)(C)c1csc(N/N=C/c2cccnc2)n1`, the inhibition was 0.6%.

Regarding `COc1cc(C2CC(=O)NC3=C2C(=O)CC(C)(C)C3)ccc1O` (centres undefined), the inhibition was 0%.

On to `CNC[C@H](O)c1ccc(O)c(O)c1`, for which the inhibition was -4.8%.

As for `C[C@H](NC(=O)Nc1ccccc1F)C(=O)O`, the inhibition is -3.2%.

As for `O=C1Nc2ccc3sc4ccccc4c3c2C1=O`, the inhibition is 1.4%.

Take `O=C(NCCc1c[nH]c2ccccc12)c1cccnc1`: the inhibition was 1.1%.

For the molecule `CC(C)(Oc1ccc(CCNC(=O)c2ccc(Cl)cc2)cc1)C(=O)O`, the inhibition is 8.7%.

As for `CCCCC(=O)O[C@]1(C(=O)CO)CC[C@H]2[C@@H]3CCC4=CC(=O)CC[C@]4(C)[C@H]3[C@@H](O)C[C@@]21C`, the inhibition is -2.1%.

As to `COC(=O)[C@H]1[C@H]2C[C@@H]3c4[nH]c5cc(OC)ccc5c4CCN3C[C@H]2C[C@@H](OC(=O)c2ccc(N)cc2)[C@@H]1OC`, the inhibition is -32.8%.

Regarding `N/C(=N\OC(=O)CCCOc1ccc(Cl)cc1Cl)c1ccncc1`, the inhibition is 1%.

`O=C(/C=C/c1ccc(F)cc1)NC(=S)N1CCCCC1c1cccnc1` (centres undefined): the inhibition is -0.1%.

With `CCCC(=O)Nc1ccc(OCC(O)CNC(C)C)c(C(C)=O)c1` (centres undefined), the inhibition was -26.9%.

Consider `C#C[C@]1(O)CC[C@H]2[C@@H]3CCc4cc(O)ccc4[C@H]3CC[C@@]21C`, for which the inhibition is 6.8%.

Consider `COc1cc(CNc2nnnn2C)ccc1OCc1ccc(F)cc1Cl`, for which the inhibition is -1.3%.

As to `COc1ccc2c(CCNC(=O)c3ccc([N+](=O)[O-])cc3)c[nH]c2c1`, the inhibition was -5%.

For the molecule `O=C(/C=C/c1ccccc1)/C=C/c1ccccc1`, the inhibition was 1.5%.

With `COc1ccc(-c2[nH]ncc2CN(CCO)Cc2cccs2)c(F)c1`, the inhibition is 5.8%.

For the molecule `COc1ccc2cc(-c3nc4ccccc4n3C)c(=O)oc2c1`, the inhibition was 1%.

On to `Cc1ccc2c(c1)c1c3n2CCCNC3CCC1` (centres undefined), for which the inhibition is 0.5%.

As to `O=C(Cc1cccc2ccccc12)N1CC[C@@]2(O)CCCC[C@H]2C1`, the inhibition was -5.4%.

In the case of `CN1C(=O)C(O)(CC(=O)c2ccccc2O)c2cc(Br)ccc21` (centres undefined), the inhibition was -5.4%.

For `Cc1ccc(C(=O)N2CC3(C(C)C)CN(C(=O)c4ccc(C)cc4)CC(C(C)C)(C2)C3=O)cc1`, the inhibition was -2.5%.

In the case of `COc1ccc([C@@H]2Sc3ccccc3N(CCN(C)C)C(=O)[C@@H]2OC(C)=O)cc1`, the inhibition is 1%.

Regarding `CC(C)=CCCC(C)CN1CCC(N2CCC(C(=O)N3CCCC3)CC2)CC1` (centres undefined), the inhibition was -1.1%.

As to `O=C(O)CCn1cnc2ccccc2c1=O`, the inhibition was -3.5%.
